38 compounds from PubChem BioAssay (NCI) can be followed below.

Compounds without any hit were thinned out: in the full panel of roughly 83,000, 20% have a hit.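 How to read the values: 0–100, growth inhibition (40 = 60% inhibited); 0, no net growth; -100 to 0, cell death (-40 = 40% of starting cells died; -100 = all dead).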 A number with no mark means an inactive call. The source made the active and inactive calls. Rule for the calls: active = growth percent below 10; inactive = the rest.

In the first experiment the test system is LOX IMVI melanoma. The experiment in a line: NCI-60 one-dose screen, 48 h (100 = growth as untreated, 0 = no growth, -100 = all killed). The following applies: 10 µM unless noted.
For the compound `COc1ccc2nc(C)cc(Sc3nc4ccccc4s3)c2c1`, the growth was 29.4%.

Regarding `CCN(CC)CCCC(C)Nc1ccnc2ccc(Oc3ccccc3)cc12` (stereo unspecified), the growth is 36.4%.

Turning to `FC(F)(F)c1nn[nH]n1`, the growth is 87.2%.

Consider `CC(C)c1nc2ccccc2n1CC(=O)N/N=C/c1cccc(O)c1`, for which the growth was 99.6%.

On to `O=c1c2cc(Br)cc(Br)c2nc(-c2ccc(Cl)cc2)n1/N=C\c1ccccc1F`, for which the growth is 70.3%.

Regarding `C=CCN(CC#N)CC=C`, the growth is 101%.

Turning to `COC(=O)[C@@H](Cc1c[nH]c2ccccc12)NC(=O)/C=C/c1ccccc1`, the growth was 38.3%.

Turning to `CCOC(=O)C(CCCCC(NC(C)=O)(C(=O)OCC)C(=O)OCC)(NC(C)=O)C(=O)OCC`, the growth is 98.3%.

As for `COc1ccc(-c2cnnn2-c2nonc2-n2cccc2)cc1`, the growth is 34.1%.

In the case of `CSC1=N/C(=C\c2cccc(OCc3ccc(Cl)cc3)c2)C(=O)N1`, the growth was 84.2%.

Consider `COc1ccc([C@H]2c3[nH]c4ccccc4c3C[C@H]3C(=O)N(CCCCCCC(=O)NO)CC(=O)N23)cc1`, for which the growth was 13.1%.

`c1csc(-c2cnc3nonc3n2)c1`: the growth is 62.6%.

With `CC1(C)CN(CCNc2nccc(-c3c(-c4cccc(O)c4)nc4sccn34)n2)S(=O)(=O)N1`, the growth is 18.2%.

`COc1cc(C2CC(c3ccc(Cl)cc3)=NN2C(C)=O)ccc1Oc1ccnc2cc(Cl)ccc12` (stereo unspecified): the growth is 37.9%.

As for `CN(C)CCCn1c(=O)c2cc([N+](=O)[O-])ccc2c2cnc3[nH]ccc3c21`, the growth was 38.5%.

In the case of `CN(C)N1C(=O)c2c(Cl)c(Cl)c(Cl)c(Cl)c2C1=O`, the growth is 96.8%.

For `CCCCCCCCCCCCNC(=O)N[C@H](C(=O)N[C@H]1/C=C/OCCNC(=O)/C=C/[C@H](C(C)C)NC1=O)C(C)C`, the growth is 55.7%.

With `COc1ccc2c(c1)sc1nc(-c3ccccc3)c(-c3cccc4ccccc34)n12`, the growth was 38.6%.

For the compound `O=C(O)CSc1ccc(NCc2oc(CO)cc(=O)c2O)cc1`, the growth is 91.7%.

Turning to `Oc1ccc(-c2nnc3c4[nH]ccc4ncn23)cc1`, the growth is 89.9%.

On to `COc1cccc(N2CCN(c3ncnc4cc[nH]c34)CC2)c1`, for which the growth is 51.6%.

In the case of `NC(N)=NC1CCCCC1`, the growth was 91.6%.

Regarding `COc1cc(CN(c2ccc(C)cc2)C2OC(=O)c3ccccc32)cc(OC)c1OC` (stereo unspecified), the growth is 42.7%.

`CC(C)(C)OC[C@@H]1N=C(c2ccc(Br)cc2)Nc2nc3ccccn3c2C1=O`: the growth is 58.7%.

Regarding `Cc1ccc(Nc2cc(Cl)c([N+](=O)[O-])cc2[N+](=O)[O-])cc1`, the growth was 9.04% (active).

In the case of `N/C(=C\C(=O)n1nc(-c2ccccc2)cc1N)c1ccccc1`, the growth was 51.4%.

On to `Nc1nc(N)c2cc(NCc3ccc(Cl)c(Cl)c3)ccc2n1`, for which the growth was -80.4% (active).

Take `Cn1c(-c2ccccc2)cc(=O)n1-c1ccccc1`: the growth was 101%.

On to `O=C(Nc1ccncc1)C(=O)c1cn(S(=O)(=O)c2cccc(Cl)c2F)c2ccccc12`, for which the growth is 51.3%.

For the compound `O=C(CSc1nnc(Cc2ccccc2Nc2c(Cl)cccc2Cl)n1-c1ccccc1)N1N=C(c2ccc3ccccc3c2)CC1c1ccc(Cl)cc1` (stereo unspecified), the growth was 94%.

Turning to `CSc1ccc(/C=C2\C=C(CC(=O)NCc3ccc(C(=O)c4ccccc4)cc3)c3cc(F)ccc32)cc1`, the growth was 5.66% (active).

Turning to `C=C1C(=O)O[C@H]2[C@H]1CC/C(COC(=O)NCc1ccc(Cn3c(=O)sn(CCCl)c3=O)cc1)=C\CC[C@@]1(C)O[C@@H]21`, the growth was 60.8%.

Consider `O=C(O/C(=C/c1ccccc1)C(F)(F)F)c1ccccc1`, for which the growth was 99.1%.

On to `COc1ccc(N=C2CSc3nnc(-c4cc(F)c(Cl)cc4Cl)n3N2)cc1`, for which the growth was -42.1% (active).

On to `CCCCCCCCN(CCCCCCCC)C(=O)CCl`, for which the growth was -63.3% (active).

On to `CC(C)(CCc1ccccn1)C(=O)CCCc1ccccn1`, for which the growth was 94.2%.

With `Cn1cnc([N+](=O)[O-])c1S(=O)(=O)Oc1ccccc1`, the growth is 59.5%.

For the compound `CCOC(=O)C1=C(C)NC(=S)NC1c1ccccc1` (stereo unspecified), the growth was 101%.

The next experiment deals with SK-MEL-28 melanoma. Described as above. The following applies: 10 µM unless noted.
For `COc1ccc2nc(C)cc(Sc3nc4ccccc4s3)c2c1`, the growth is 62.7%.

Turning to `CCN(CC)CCCC(C)Nc1ccnc2ccc(Oc3ccccc3)cc12` (stereo unspecified), the growth is -6.8% (active).

Take `FC(F)(F)c1nn[nH]n1`: the growth is 113%.

As to `CC(C)c1nc2ccccc2n1CC(=O)N/N=C/c1cccc(O)c1`, the growth is 97.2%.

Turning to `O=c1c2cc(Br)cc(Br)c2nc(-c2ccc(Cl)cc2)n1/N=C\c1ccccc1F`, the growth is 98.4%.

In the case of `C=CCN(CC#N)CC=C`, the growth is 104%.

Turning to `COC(=O)[C@@H](Cc1c[nH]c2ccccc12)NC(=O)/C=C/c1ccccc1`, the growth was 44.3%.

For `CCOC(=O)C(CCCCC(NC(C)=O)(C(=O)OCC)C(=O)OCC)(NC(C)=O)C(=O)OCC`, the growth was 97%.

For `COc1ccc(-c2cnnn2-c2nonc2-n2cccc2)cc1`, the growth was 18.4%.

As to `CSC1=N/C(=C\c2cccc(OCc3ccc(Cl)cc3)c2)C(=O)N1`, the growth is 100%.

Consider `COc1ccc([C@H]2c3[nH]c4ccccc4c3C[C@H]3C(=O)N(CCCCCCC(=O)NO)CC(=O)N23)cc1`, for which the growth was 4.8% (active).

For the compound `c1csc(-c2cnc3nonc3n2)c1`, the growth was 104%.

For the compound `CC1(C)CN(CCNc2nccc(-c3c(-c4cccc(O)c4)nc4sccn34)n2)S(=O)(=O)N1`, the growth was 20.1%.

In the case of `COc1cc(C2CC(c3ccc(Cl)cc3)=NN2C(C)=O)ccc1Oc1ccnc2cc(Cl)ccc12` (stereo unspecified), the growth is 55.1%.

As to `CN(C)CCCn1c(=O)c2cc([N+](=O)[O-])ccc2c2cnc3[nH]ccc3c21`, the growth is 104%.

Turning to `CN(C)N1C(=O)c2c(Cl)c(Cl)c(Cl)c(Cl)c2C1=O`, the growth was 112%.

In the case of `CCCCCCCCCCCCNC(=O)N[C@H](C(=O)N[C@H]1/C=C/OCCNC(=O)/C=C/[C@H](C(C)C)NC1=O)C(C)C`, the growth was 46.3%.

As for `COc1ccc2c(c1)sc1nc(-c3ccccc3)c(-c3cccc4ccccc34)n12`, the growth is 52.1%.

With `O=C(O)CSc1ccc(NCc2oc(CO)cc(=O)c2O)cc1`, the growth was 104%.

Regarding `Oc1ccc(-c2nnc3c4[nH]ccc4ncn23)cc1`, the growth was 102%.

As to `COc1cccc(N2CCN(c3ncnc4cc[nH]c34)CC2)c1`, the growth is 80.8%.

Take `NC(N)=NC1CCCCC1`: the growth was 109%.

On to `COc1cc(CN(c2ccc(C)cc2)C2OC(=O)c3ccccc32)cc(OC)c1OC` (stereo unspecified), for which the growth was 51.8%.

`CC(C)(C)OC[C@@H]1N=C(c2ccc(Br)cc2)Nc2nc3ccccn3c2C1=O`: the growth is 68.6%.

On to `Cc1ccc(Nc2cc(Cl)c([N+](=O)[O-])cc2[N+](=O)[O-])cc1`, for which the growth was 71.5%.

As to `N/C(=C\C(=O)n1nc(-c2ccccc2)cc1N)c1ccccc1`, the growth was 42.2%.

With `Nc1nc(N)c2cc(NCc3ccc(Cl)c(Cl)c3)ccc2n1`, the growth is -94.1% (active).

On to `Cn1c(-c2ccccc2)cc(=O)n1-c1ccccc1`, for which the growth was 113%.

For the compound `O=C(Nc1ccncc1)C(=O)c1cn(S(=O)(=O)c2cccc(Cl)c2F)c2ccccc12`, the growth was 95.1%.

For `O=C(CSc1nnc(Cc2ccccc2Nc2c(Cl)cccc2Cl)n1-c1ccccc1)N1N=C(c2ccc3ccccc3c2)CC1c1ccc(Cl)cc1` (stereo unspecified), the growth is 112%.

With `CSc1ccc(/C=C2\C=C(CC(=O)NCc3ccc(C(=O)c4ccccc4)cc3)c3cc(F)ccc32)cc1`, the growth was 18.2%.

As to `C=C1C(=O)O[C@H]2[C@H]1CC/C(COC(=O)NCc1ccc(Cn3c(=O)sn(CCCl)c3=O)cc1)=C\CC[C@@]1(C)O[C@@H]21`, the growth is 64.3%.

With `O=C(O/C(=C/c1ccccc1)C(F)(F)F)c1ccccc1`, the growth is 116%.

As to `COc1ccc(N=C2CSc3nnc(-c4cc(F)c(Cl)cc4Cl)n3N2)cc1`, the growth is -31.3% (active).

As for `CCCCCCCCN(CCCCCCCC)C(=O)CCl`, the growth is 110%.

Turning to `CC(C)(CCc1ccccn1)C(=O)CCCc1ccccn1`, the growth is 115%.

As for `Cn1cnc([N+](=O)[O-])c1S(=O)(=O)Oc1ccccc1`, the growth was 106%.

In the case of `CCOC(=O)C1=C(C)NC(=S)NC1c1ccccc1` (stereo unspecified), the growth was 112%.
